High-throughput results from PubChem BioAssay.
TDP1 block: blocks human tyrosyl-DNA phosphodiesterase 1. recombinant TDP1, AlphaScreen DNA substrate cleavage. Q9NUW8. 350,000 tested, 0.28% active. Potency, µM (top dose mostly 130 µM), inactives show at the highest dose activity change, negative = inhibition, usual class: inhibitors; also: nearly all actives have a fitted effect of over 40% in size
Target sequence (Q9NUW8 whole entry, looked up): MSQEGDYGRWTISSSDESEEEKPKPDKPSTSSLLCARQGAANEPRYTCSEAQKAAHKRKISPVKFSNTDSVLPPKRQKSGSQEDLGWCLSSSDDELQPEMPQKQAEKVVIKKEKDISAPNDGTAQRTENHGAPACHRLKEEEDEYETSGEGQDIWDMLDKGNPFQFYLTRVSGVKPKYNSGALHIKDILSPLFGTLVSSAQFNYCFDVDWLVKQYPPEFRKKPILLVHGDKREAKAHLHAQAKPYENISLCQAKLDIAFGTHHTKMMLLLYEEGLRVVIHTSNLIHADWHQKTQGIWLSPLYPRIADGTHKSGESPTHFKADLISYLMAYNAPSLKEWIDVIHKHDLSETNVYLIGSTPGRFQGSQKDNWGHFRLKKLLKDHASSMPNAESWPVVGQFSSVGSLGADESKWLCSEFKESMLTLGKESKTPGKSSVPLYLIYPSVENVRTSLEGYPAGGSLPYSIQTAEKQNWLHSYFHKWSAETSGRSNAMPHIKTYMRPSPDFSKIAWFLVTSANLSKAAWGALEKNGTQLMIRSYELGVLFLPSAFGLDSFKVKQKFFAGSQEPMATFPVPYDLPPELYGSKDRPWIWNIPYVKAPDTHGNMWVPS
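Here, a 5' biotin and 3' phosphotyrosine-FITC DNA oligonucleotide reports Tdp1 activity: intact substrate bridges AlphaScreen beads, while cleavage leaves a 3' phosphate and drops signal. All incubations at room temperature.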
Gal4-VP16 FLuc: counter-screen for ROR gamma inhibitors: Gal4-VP16 reporter | Drosophila S2 Gal4-VP16 UAS-luciferase, luminescence, 20 h | Potency, µM (highest dose often 53.6 µM), without a hit: at the highest dose activity, negative = inhibition, usual class: inhibitors | 310,000 tested, 3.5% active | AID 2546;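 also: Gal4-VP16 expression switched on by copper sulfate through the metallothionein promoter; nearly all actives have a fitted effect of over 50% in size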
TDP1 cell noCPT: qHTS for Inhibitors of human tyrosyl-DNA phosphodiesterase 1 (TDP1): qHTS in cells in absence of CPT. 420,000 tested, 15% active. Potency, µM (doses to about 46.2 µM), inactives show top-dose activity change, negative = growth inhibition, most hits filed as inhibitors. DT40 Tdp1-/- hTDP1 cells, no CPT, ATP luminescence, 48 h; also: nearly all actives have a fitted effect of over 55% in size
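Chicken DT40 Tdp1-/- cells complemented with human TDP1, screened without camptothecin (DMSO vehicle only), 400 cells/well. Compounds pin-transferred, cells incubated at 37 °C for at least 48 hr. Growth read as ATP-dependent luminescence (CellTiter-Glo, 30 min at RT).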
RORg inh: inhibitors of mouse ROR gamma transcriptional activity. Potency, µM (highest dose often 53.6 µM), inactives show at the top dose activity change, negative = inhibition, usual class: inhibitors. AID 2551. P51450. Drosophila S2 Gal4-RORgamma UAS-luciferase reporter, 20 h. 310,000 tested, 5.4% active; also: nearly all actives have a fitted effect of over 60% in size
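Schneider cells (Drosophila), stable Gal4 DBD–ROR gamma + UAS-luc; 1 hr cmpd preincubation; Cu2+ induction 700 uM final; 20 hr ambient; luminescence.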
DT40 TDP1 CPT: growth inhibition of DT40 Tdp1-/-;hTDP1 cells with camptothecin (screen for TDP1 inhibitors). 420,000 tested, 12% active. Potency, µM (top dose mostly 46.2 µM), inactives show at the highest dose activity change, negative = growth inhibition, hits mostly inhibitors. chicken DT40 Tdp1-/-;hTDP1 cells + 20 nM CPT, ATP luminescence, 48 h; also: nearly all actives have a fitted effect of over 55% in size
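Chicken DT40 Tdp1-/- cells stably complemented with human TDP1 were seeded at 400 cells/well in medium containing 20 nM camptothecin, exposed to pin-transferred compounds, and grown at 37 °C for at least 48 hr. Viability was read as ATP luminescence.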
Starred values were filed as active, the others as inactive; ? = inconclusive; . = not tested or not shown; [ ] = dose if it differs, or a comment. This is a sample that favours compounds with a hit; in the whole collection about 19% have one here. Calls follow the shape of the dose curve; as a rule, active = well fitted curve in the direction sought with a large enough effect; inconclusive = small, poorly fitted or top-dose-only effect, or another doubt; inactive = no such curve, though single readings can be large; an effect the other way counts as inactive or inconclusive. % is scaled to controls: 0 for no effect and ±100 for the full control effect; potency is read from the fitted curve at half-maximal effect.

SMILES	TDP1 block	Gal4-VP16 FLuc	TDP1 cell noCPT	RORg inh	DT40 TDP1 CPT
Cc1cc(C)c2c3c(cn2n1)c(=O)n(C)c(=O)n3C	.	.	1%	.	-6%
NC(=O)NC(=O)CSc1nc(C2CCCCC2)n(-c2ccccc2)n1	1%	-7%	?	42%	-8%
Cc1ccc(CNC(=O)C2CCN(S(=O)(=O)N3CCC(C)CC3)CC2)cc1	-3%	.	?	.	-18%
O=C(NCCCN1CCCC1)c1ccc2c(Cl)c3c(nc2c1)CCCC3	0%	-10%	15µM*	26%	?
Cc1noc(-c2ccc(Cl)cc2)c1C(=O)O/N=C(\N)c1ccc(C(C)(C)C)cc1	.	7.9µM*	?	7.1µM*	?
COc1ccc(Br)cc1C(=O)Nc1cccc(NC(=O)c2ccco2)c1	2%	-5%	18µM*	26%	?
Clc1ccc(-c2nc3ccc(Br)cn3c2Cc2ccccc2)cc1	.	.	21µM*	.	23µM*
COc1ccc(S(=O)(=O)N[C@H]2CC[C@H](CCNC(=O)c3ccccc3F)O[C@@H]2CO)cc1	.	.	-14%	.	-26%
Cc1cc(C)n2c(NC3CCCCC3)c(-c3ccccn3)nc2n1	.	.	23µM*	.	?
CCCN(N=Nc1cccc([N+](=O)[O-])c1)c1cccc([N+](=O)[O-])c1	5%	13%	?	0%	?
Cc1c(-c2ccc(Cl)cc2)c(=O)oc2c(CN3CCCC3)c(O)ccc12	-7%	.	.	.	.
Cc1ccc(OCC(=O)Nc2nnc(S(=O)(=O)N3CCC(C)CC3)s2)cc1	0%	-8%	-26%	2%	-4%
O=C(CCN1C(=O)/C(=C/c2ccc(Cl)cc2)SC1=S)Nc1cccnc1	2%	-16%	?	-1%	29µM*
Cc1ccc(NC(=S)NCCc2ccccc2)nc1	5%	5µM*	5.8µM*	0.5µM*	?
COc1cc(NC(=O)c2cc(-c3cccc(O)c3)on2)cc(OC)c1OC	2%	-10%	13µM*	6%	?
COc1cc(CCC(=O)OCC(=O)N2CC(=O)Nc3ccccc32)cc(OC)c1OC	0%	.	-7%	.	-6%
CCn1cc(C(=O)NCCc2ccc(Cl)cc2)c(=O)c2cc(S(=O)(=O)N3CCCCCC3)ccc21	0%	.	1%	.	-12%
COC(=O)[C@@]12C[C@@H](CC(=O)N3CCN(C(=O)C4CC4)CC3)C(=O)N(CCc3ccc(OC)c(OC)c3)C1=CCC(C)(C)C2	.	.	-18%	.	12%
O=C(NCc1ccccc1Cl)c1cnc(N2CCCCC2)c2ccccc12	-3%	.	?	.	18µM*
Cc1ccc(-c2nc3ccccn3c2Nc2ccccc2C)s1	7%	.	21µM*	.	?
CC1Oc2ccccc2N(Cc2cccc(F)c2)C1=O (configuration not stated)	.	5%	-20%	32%	-15%
CCCCC(=O)Nc1nc2c(OC)cc([N+](=O)[O-])cc2s1	3%	-8%	-29%	?	-27%
Cc1cc(C)c(NC(=O)C2CCCN(C(=O)c3cnn(-c4ccccc4)c3-n3cccc3)C2)c(C)c1 (configuration not stated)	3%	.	?	.	?
COc1ccc(NC(=O)c2ccco2)cc1NC(=O)c1cc(Br)ccc1Cl	9%	.	21µM*	.	-28%
CCOC(=O)c1cnc2c(OC)cccc2c1N1CCN(c2ccc(OC)cc2)CC1	5%	2.2µM*	16µM*	-5%	?
SMILES	TDP1 block	Gal4-VP16 FLuc	TDP1 cell noCPT	RORg inh	DT40 TDP1 CPT
Cc1cc(Cl)ccc1NC(=O)COC(=O)c1nc2nccc(C)n2n1	2%	7%	?	3%	8%
CC1(C(=O)N2CCN(C(=O)c3ccco3)CC2)CCN1Cc1ccccc1OC(F)F (configuration not stated)	.	.	3%	.	0%
C=CCn1c(O)c(N=Nc2ccccc2)c2ccccc21	.	5%	?	?	?
CC(C)(C)c1cc(/C=C(\C#N)C(N)=S)cc(C(C)(C)C)c1O	17%[56.1 µM]	.	0.71µM*	.	0.56µM*
CCCCN(CC)C(=O)c1cc2c(=O)n3cccc(C)c3nc2n1C	-1%	.	16µM*	.	?
CNc1snc(C)c1C(=O)OCC(=O)Nc1ccc(C)cc1F	-5%	.	10µM*	.	?
C#Cc1ccc2c(c1)COc1c3ccccc3nn1-2	.	.	?	.	10µM*
O=C1NC(c2ccc3ccccc3c2)Nc2ccccc21 (configuration not stated)	.	.	6.5µM*	.	16µM*
Cc1cc(Cl)ccc1NC(=O)CN1CCC(C(O)(c2ccccc2)c2ccccc2)CC1	5%	6%	?	-4%	?
O=C(NCc1nnc(SCC(=O)N2CCCc3ccccc32)o1)c1c(F)cccc1Cl	0%	6%	-11%	6%	-29%
C(=C\c1ccccc1)/CN1CCN(C(c2nnnn2C2CCCCC2)C2CC2)CC1 (configuration not stated)	.	.	16µM*	.	?
Cc1ccc(N2CCN(S(=O)(=O)c3nnc(NC(=O)c4cccc(F)c4)s3)CC2)cc1	-1%	.	15µM*	.	18µM*
COCCNC(=O)/C(C#N)=C/c1cccc(/C=C(\C#N)C(=O)NCCOC)c1	3%	11µM*	12µM*	13µM*	5.8µM*
COc1ccc(N(Cc2cc3ccccc3[nH]c2=O)C(=O)c2cccc(Cl)c2)cc1	7%	.	23µM*	.	16µM*
COc1ccc(CNC(=O)c2cc(-c3cccs3)on2)cc1	5%	?	-30%	?	-25%
CC(=O)c1ccc2c3c(cccc13)CC2	4%	-1%	-15%	13%	3%
CN1CCN(S(=O)(=O)c2cccc(C(=O)N3CCN(c4ccccc4)CC3)c2)CC1	-15%	.	13%	.	-18%
O=C(Nc1cc(Cl)ccc1Cl)c1cc([N+](=O)[O-])cc(Br)c1O	2%	.	-8%	.	2%
CCOC(=O)c1ccc(-c2n[nH]c(=O)c3ccccc23)cc1	2%	2%	-6%	16%	-15%
Cc1ccc(-n2c(-c3cccc(C)c3)nc3c(cnn3-c3ccccc3)c2=O)cc1	0%[2.28 µM]	.	?	.	?
CCn1ccc2cc(S(=O)(=O)N3CCCN(C(=O)Nc4cccc(SC)c4)CC3)ccc21	1%	.	.	.	.
O=[N+]([O-])c1ccc(Oc2cccc3cccnc23)c([N+](=O)[O-])c1	3%	?	6.5µM*	8.9µM*	5.2µM*
CCCCNCCOCCOc1ccccc1-c1ccccc1	-3%	-4%	29µM*	-17%	23µM*
